# Source: PubChem BioAssay (National Center for Advancing Translational Sciences (NCATS))
# KB-V1 cytotox: kills drug-selected multidrug resistant KB-V1 cells | KB-V1 MDR cells viability, CellTiter-Glo, 72 h | Potency, µM (titrated, usually from 46.1 µM), hits mostly cytotoxic | AID 1347076 | 400,000 tested, 3.4% active; also: % is scaled to controls: 0 for no effect and ±100 for the full control effect; nearly all actives have a fitted effect of over 60% in size
#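 Drug-selected KB-V1 cells, grown in DMEM lacking phenol red with 10% FBS, receive compound titrations; after three days at 37 degrees C, surviving cell ATP is quantified by CellTiter-Glo luminescence and responses normalized and curve-fitted.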
# MCF10A rerep: inducers of DNA re-replication in MCF 10A breast cells; MCF 10A DNA re-replication, Hoechst nuclear intensity, 48 h; Potency, µM (top dose mostly 46.1 µM), for the others: at the top dose activity, positive = re-replication, actives largely listed as activators; 350,000 tested, 2.9% active; AID 624296; also: % of control where 0% means no effect; nearly all actives have a fitted effect of over 50% in size
# SW480 rereplic: inducers of DNA re-replication in SW480 colon cancer cells. SW480 DNA re-replication, Hoechst DNA content imaging, 48 h. Potency, µM (series often up to 46.1 µM), for the others: at the top dose re-replication activation, most hits filed as activators. 340,000 tested, 1.8% active; also: % of control where 0% means no effect; nearly all actives have a fitted effect of over 55% in size
#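 First, 250 cells per well were seeded. Next, compound or vehicle (23 nL) was pinned in, plates sat 48 hr at 37 C. Finally Hoechst was added for 40 min before fluorescence scanning.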
# PINK1 expr mod: modulators of PINK1 expression; AID 624263; 410,000 tested, 0.2% active; PINK1 immunofluorescence, high-content cytometry, 24 h; Potency, µM (doses to about 76.6 µM), for the others: at the top dose activation (PINK1 increase), actives largely listed as activators; active = well fitted activation curve with a large enough effect; inconclusive = small, poorly fitted or top-dose-only effect; cell line not stated here; also: % of control where 0% means no effect; nearly all actives have a fitted effect of over 65% in size
#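 Decision-based qHTS: stable cells, 24 h exposure to five compound concentrations, CCCP as control. Fixed cells stained for PINK1 plus nuclear, mitochondrial and cell markers, cytometer read.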
# KB-3-1 cytotox: kills parental KB-3-1 adenocarcinoma cells; Potency, µM (series often up to 46.1 µM), hits mostly cytotoxic; AID 1347075; 400,000 tested, 1.4% active; KB-3-1 viability, CellTiter-Glo ATP luminescence, 72 h; also: % is scaled to controls: 0 for no effect and ±100 for the full control effect; nearly all actives have a fitted effect of over 60% in size
#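 Viability of parental KB-3-1 cells, measured by CellTiter-Glo luminescence, followed a 72 h incubation at 37 °C with pinned compounds in phenol-red-free DMEM containing 10% FBS.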
# The depositor's hits bear a star; i = inactive; ? = inconclusive; · = not tested or not shown; [ ] = remark or other dose. The list is not random: actives were taken first. Their share in the collection is about 6.7%. Unless noted, calls follow the shape of the dose curve; as a rule, active = well fitted curve in the direction sought with a large enough effect; inconclusive = small, poorly fitted or top-dose-only effect, or another doubt; inactive = no such curve, though single readings can be large; an effect the other way counts as inactive or inconclusive. Potency is read from the fitted curve at half-maximal effect.
SMILES,KB-V1 cytotox,MCF10A rerep,SW480 rereplic,PINK1 expr mod,KB-3-1 cytotox
O=C(NCc1ccc(Cl)nc1)c1ccc2nc([C@@H]3O[C@H](CO)[C@H](O)[C@H](O)[C@H]3O)[nH]c2c1,i,·,·,-0.5%,i
OCC[C@@H]1C[C@H](O)[C@@H](O)[C@@]2(OCc3ccc(CO)cc32)O1,i,·,·,-0.1%,?
Cc1cc(C)c2sc(NC(=O)c3ccc(S(=O)(=O)N4CCOCC4)cc3)nc2c1,i,·,·,-1.2%,i
Cc1ccc(Sc2c(C(=O)NCc3ccccc3C)[nH]c3ccccc23)cc1,?,·,·,7.5%,i
Cc1cccc(N2CCN(C(=O)c3cc(C)oc3C)CC2C)c1 (configuration not stated),14.6µM*,?,-11.5%,28.4%,18.4µM*
CCc1c(C(=O)NC2CCCCC2)[nH]c(C)c1C(C)=O,18.4µM*,13.5%,-18.9%,14.8%[38.3 µM],i
COc1ccc(-n2c(=O)c(C)nc3cnc(Nc4cccc(OC)c4)nc32)cc1,·,·,·,2.2%,·
C(=NNc1nnn(Cc2ccccc2)n1)c1ccccc1,16.4µM*,·,·,6.6%,?
COCCNC(=O)c1cc(-c2cccs2)on1,20.6µM*,-6.3%,1.2%,2.5%,20.6µM*
Cn1c(=O)[nH]c(=O)c2c1nc(Br)n2C/C=N/NC(=O)c1ccccc1,i,-23.1%,?,0.2%,i
COCCNC(=O)Nc1ccc2nc(-c3cccs3)c(-c3cccs3)nc2c1,i,23.1µM*,?,5.1%,i
CCOc1ccc(CN(C)C(=O)CCl)cc1,?,?,16.4µM*,-2.1%,?
O=C(NCc1ccccc1F)C1CCN(Cc2cc3ccccc3n2Cc2cccc(Cl)c2)CC1,i,·,·,1.0%,i
CCCS(=O)(=O)NC(=O)C1(C)CCCN(C(=O)c2cc(F)ccc2C)C1 (configuration not stated),i,·,·,0.4%,i
CC(=O)c1ccc(Nc2ccc3cc(S(=O)(=O)N4CCCC4)ccc3n2)cc1,i,·,·,2.7%,i
CCc1ccc(-n2c(-c3ccccc3)c(C)n3c4c(=O)n(C)c(=O)n(C)c4nc23)cc1,i,·,·,0.7%,i
CSc1ccc(NC(=O)N2CC=C(n3c(=O)[nH]c4ccccc43)CC2)cc1,16.4µM*,?,?,?,16.4µM*
Cc1cc(C)c2c(=O)[nH]c(SCC(=O)c3ccc(C(C)C)cc3)nc2n1,16.4µM*,?,-6.1%,6.8%,i
COc1ccccc1N1CCN(Cc2ccc(OC)c(OC)c2OC)CC1,i,6.7%,-2.5%,·,i
O=C(Nc1ccccc1)[C@@H]1CC=C[C@@H]2CCN(Cc3ccccc3)C(=O)[C@@H]21,?,?,-1.4%,-1.1%,i
CCOc1ccc(NC(=O)c2c(Nc3ccc(OC)cc3OC)sc(C(=O)c3ccc(Cl)cc3)c2N)cc1,·,·,·,5.5%,·
COc1ccc(C(=O)Nc2cnc(NC(=O)c3cccs3)cc2C)cc1,i,7.31µM*,?,-1.5%,i
CCCCn1c(SCc2ccc(C(=O)OC)o2)nc2cc(S(N)(=O)=O)ccc21,?,-3.0%,-0.1%,-3.4%[38.3 µM],18.4µM*
COc1ccc(-n2c(C)cc(C(=O)CN3CCCCC3)c2C)cc1,i,29.6%,-77.8%,-1.6%,i
CNC(=O)NC(=O)C(C)OC(=O)c1c2c(nc3ccccc13)/C(=C/c1cccs1)CC2 (configuration not stated),5.17µM*,?,?,11.6%,?
S=C(NCCSCc1ccccc1Cl)Nc1ccccc1,?,12.6µM*,-1.4%,13.4%,i
COc1cc2ccccc2cc1C(=O)OCC(=O)N1CCOCC1,i,-0.6%,-6.3%,-0.2%,i
CC(=O)c1ccc(N2CCN(c3ccc(NC(=O)c4cccs4)cc3C(=O)O)CC2)cc1,?,·,·,0.1%,i
